The text below walks through data of PubChem BioAssay (Tox21).

Assay [1] has as its target Thyrotropin-releasing hormone receptor (Homo sapiens) (UniProt P34981). The assay is described as follows: qHTS assay to identify small molecule agonists of the thyrotropin-releasing hormone receptor (TRHR) signaling pathway (AID 1346891; calls by dose curve; note: series mostly up to about 58 µM). The method, boiled down:
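Screening of agonists relied on calcium signalling in HEK293 cells expressing human TRHR: dye loading 2 h at 37 °C preceded compound addition and a 3-min fluorescence time course.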
On the technique in general: Quantitative high-throughput screening tests each substance at several concentrations.

A short description of assay [2]: Human pregnane X receptor (PXR) small molecule agonists, qHTS cell viability counter screen (AID 1346977). Note: nearly all actives have a fitted effect of over 50% in size. The method, boiled down: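 Tox21 qHTS format; PXR-Luc HepG2, 2,000/well, charcoal-stripped FBS 5%. Cpd exposure 24hr. Read: CellTiter-Fluor fluorescence, multiplexed with luciferase.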
Assay [3] is described as follows: Caspase-3/7 induction in CHO-K1 cells by small molecules, qHTS cell viability counter screen (AID 1346979). Note: nearly all actives have a fitted effect of over 35% in size. The procedure, abridged: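 CellTiter-Fluor viability check, qHTS format: wild-type CHO-K1, 16hr compound treatment, 1hr reagent incubation, fluorescence read.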
Assay [4] is described as follows: Caspase-3/7 induction in CHO-K1 cells by small molecules, qHTS assay (AID 1346980). Note: nearly all actives have a fitted effect of over 15% in size. The procedure, abridged: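 Luminescent Caspase-Glo 3/7 read (30min, room temperature) quantified apoptosis induction. Cells were wild-type CHO-K1, treated with compound for 17hr at 37 C and 5% CO2.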
Assay [5] can be described thus: Caspase-3/7 induction in HepG2 cells by small molecules, qHTS cell viability counter screen (AID 1346981). Note: series mostly up to about 92 µM; nearly all actives have a fitted effect of over 30% in size. The procedure, abridged:
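Multiplexed with the caspase-3/7 assay: HepG2 cells, 16 hr compound treatment, CellTiter-Fluor viability detection by fluorescence.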

Assay [6] deals with Nuclear receptor subfamily 1 group I member 2 (Homo sapiens) (UniProt O75469). As to the kind of experiment: Human pregnane X receptor (PXR) small molecule agonists, qHTS assay (AID 1346982). Note: nearly all actives have a fitted effect of over 35% in size. The method, boiled down:
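We seeded PXR-Luc HepG2 cells in assay medium containing 5% charcoal-stripped FBS, added compounds 5 hr later, incubated 24 hr, and read luminescence with ONE-Glo reagent.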

Assay [7] concerns the target Acetylcholinesterase (Homo sapiens) (UniProt P22303). As to the kind of experiment: Acetylcholinesterase (AChE) small molecule antagonists: colormetric cell-based qHTS assay (AID 1347395; calls by dose curve; note: nearly all actives have a fitted effect of over 30% in size). The method, boiled down: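 AChE inhibition read colorimetrically via DTNB–thiocholine in SH-SY5Y cells. Compound 30 min, substrate 90 min, both 37 C.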
For assay [8] the target is unchanged. The assay is described as follows: Acetylcholinesterase (AChE) small molecule antagonists: fluorescence cell-based qHTS assay (AID 1347398; calls by dose curve; note: nearly all actives have a fitted effect of over 50% in size). Conditions: Potency: AChE activity; outcome: AChE activity. The method, boiled down: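 Read-out is Thiolite Green fluorescence at Ex/Em = 490/520 nm, formed by reaction with thiocholine released when cellular AChE in SH-SY5Y cells hydrolyzes acetylthiocholine. Compounds were preincubated 30 min at 37 C before substrate.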

Assay [9] has the same target. The assay is described as follows: Acetylcholinesterase (AChE) small molecule antagonists: enzyme-based qHTS assay with human liver microsomes (AID 1347399; calls by dose curve; note: nearly all actives have a fitted effect of over 60% in size). Particulars: Potency: qHTS inhibition; outcome: qHTS inhibition. The method, boiled down:
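Recombinant human AChE (50 mU/mL in the enzyme mix) and human liver microsomes (0.25 mg/mL final) were preincubated with compound and NADPH (0.25 mg/mL final) for 30 min at 37 C. Acetylthiocholine/DTNB was then added; thiocholine was read colorimetrically after 10 min at room temperature.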

For assay [10], the target named is Cytochrome P450 2C19 (Homo sapiens) (UniProt P33261). The assay is described as follows: Cytochrome P450 Family 2 Subfamily C Member 19 (CYP2C19) small molecule antagonists: luciferase reporter qHTS assay (AID 1671197). Note: nearly all actives have a fitted effect of over 65% in size. Note: potency is the fitted concentration of half-maximal effect. The method, boiled down:
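Enzyme-substrate mix with proluciferin substrate (P450-Glo CYP2C19 system) preincubated with compounds 10 min at room temperature; NADPH regeneration solution added, 37C for 1 h; detection reagent stops reaction, luminescence read after 20 min. Ketoconazole positive control.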
On the technique in general: In a reporter assay the amount or activity of a reporter protein is the signal.

The target in assay [11] is Cytochrome P450 2C9 (Homo sapiens) (UniProt P11712). As to the kind of experiment: Cytochrome P450 Family 2 Subfamily C Member 9 (CYP2C9) small molecule antagonists: luciferase reporter qHTS assay (AID 1671198). Note: nearly all actives have a fitted effect of over 50% in size. Note: potency is the fitted concentration of half-maximal effect. The method, boiled down:
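Enzyme-substrate mix preincubated with compound 10 min at room temperature; reaction started with NADPH regeneration solution, 1 h 37C. Luminescent luciferin product read after 20 min detection reagent.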

Assay [12] addresses Cytochrome P450 1A2 (Homo sapiens) (UniProt P05177). As to the kind of experiment: Cytochrome P450 Family 1 Subfamily A Member 2 (CYP1A2) small molecule antagonists: luciferase reporter qHTS assay (AID 1671199). Note: nearly all actives have a fitted effect of over 50% in size. Note: potency is the fitted concentration of half-maximal effect. The procedure, abridged:
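CYP1A2 turnover of a luminogenic substrate was quantified after 1 h with NADPH regeneration at room temperature. Furafylline served as positive control.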

The target of assay [13] is Voltage-gated inwardly rectifying potassium channel KCNH2 (Homo sapiens) (UniProt Q12809). As to the kind of experiment: Human Ether-a-go-go-Related Gene (hERG) channel small molecule antagonists: fluorescence cell-based qHTS assay (AID 1671200). Note: nearly all actives have a fitted effect of over 50% in size. Note: potency is the fitted concentration of half-maximal effect. The method, boiled down: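 Kinetic two-minute fluorescence traces, sampled at 1 s, were collected following thallium stimulus of U2OS cells (1000 per well) that had been cultured overnight at 37 C and loaded with FluxOR II.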
A general note: The hERG channel carries a current that helps repolarise heart muscle cells.

Assay [14] addresses Cytochrome P450 3A4 (Homo sapiens) (UniProt P08684). The assay is described as follows: Cytochrome P450 Family 3 Subfamily A Member 4 (CYP3A4) small molecule antagonists: luciferase reporter qHTS assay (AID 1671201). Note: nearly all actives have a fitted effect of over 50% in size. Note: potency is the fitted concentration of half-maximal effect. The procedure, abridged:
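Proluciferin-to-luciferin conversion by CYP3A4, NADPH-regenerated, 1 h RT; luminescence read as RLU. Ketoconazole as control.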

Assay [15] addresses Acetylcholinesterase (Homo sapiens) (UniProt P22303). The assay is described as follows: Acetylcholinesterase (AChE) small molecule antagonists: enzyme-based qHTS assay (AID 1347397; calls by dose curve; note: nearly all actives have a fitted effect of over 55% in size). Conditions: Potency: AChE enzyme activity inhibition; outcome: AChE enzyme activity inhibition. The procedure, abridged: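 rhAChE 50 mU/mL (dispensed) + cpd or DMSO, 30 min RT; add DTNB/acetylthiocholine cocktail, 10 min RT; colorimetric thiocholine readout. qHTS, 1536-well format.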

In assay [16] the target is Cytochrome P450 2D6 (Homo sapiens) (UniProt P10635). As to the kind of experiment: Cytochrome P450 Family 2 Subfamily D Member 6 (CYP2D6) small molecule antagonists: luciferase reporter qHTS assay (AID 1671196). Note: nearly all actives have a fitted effect of over 50% in size. Note: potency is the fitted concentration of half-maximal effect. The procedure, abridged: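 Luminescence (RLU), read 20 min after detection reagent, indicated CYP2D6 conversion of proluciferin to luciferin during a 1 h NADPH-dependent reaction at room temperature.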

A short description of assay [17]: Caspase-3/7 induction in HepG2 cells by small molecules, qHTS assay (AID 1346978). Note: nearly all actives have a fitted effect of over 15% in size. The method, boiled down: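 Caspase-3/7 induction was measured by Caspase-Glo 3/7 luminescence (30 min, room temperature) after a 17 hr compound exposure of wild-type HepG2 cells seeded at 2,000 per well and pre-incubated 5 hr.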

A number with no mark means an inactive call. Records with an inconclusive call do not appear. Calls of active or inactive are those of the source. Unless noted, calls come from the whole dose curve; as a rule, active = well fitted curve in the direction sought with a large enough effect in the repeat runs; inconclusive = weak or mixed curves; inactive = no such curve, though single readings can be large; an effect the other way counts as inactive or inconclusive.

Sequence of Acetylcholinesterase (Homo sapiens) (P22303 whole entry, looked up): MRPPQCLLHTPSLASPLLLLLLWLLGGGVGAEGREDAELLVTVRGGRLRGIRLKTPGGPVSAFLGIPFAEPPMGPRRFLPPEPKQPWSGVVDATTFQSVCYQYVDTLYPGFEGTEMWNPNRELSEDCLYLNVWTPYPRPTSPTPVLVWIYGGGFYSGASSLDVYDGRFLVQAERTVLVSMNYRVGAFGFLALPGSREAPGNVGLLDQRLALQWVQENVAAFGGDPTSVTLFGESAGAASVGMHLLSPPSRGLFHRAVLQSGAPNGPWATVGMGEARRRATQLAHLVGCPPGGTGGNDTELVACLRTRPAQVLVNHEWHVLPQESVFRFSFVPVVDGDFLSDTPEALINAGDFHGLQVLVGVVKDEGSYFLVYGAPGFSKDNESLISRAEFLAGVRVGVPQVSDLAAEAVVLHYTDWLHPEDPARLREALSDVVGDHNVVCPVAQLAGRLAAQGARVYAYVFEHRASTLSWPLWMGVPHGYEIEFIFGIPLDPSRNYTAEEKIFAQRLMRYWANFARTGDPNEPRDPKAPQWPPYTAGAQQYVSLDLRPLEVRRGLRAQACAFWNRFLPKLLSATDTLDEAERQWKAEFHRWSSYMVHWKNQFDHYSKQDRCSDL
Sequence of Voltage-gated inwardly rectifying potassium channel KCNH2 (Homo sapiens) (Q12809 whole entry, looked up): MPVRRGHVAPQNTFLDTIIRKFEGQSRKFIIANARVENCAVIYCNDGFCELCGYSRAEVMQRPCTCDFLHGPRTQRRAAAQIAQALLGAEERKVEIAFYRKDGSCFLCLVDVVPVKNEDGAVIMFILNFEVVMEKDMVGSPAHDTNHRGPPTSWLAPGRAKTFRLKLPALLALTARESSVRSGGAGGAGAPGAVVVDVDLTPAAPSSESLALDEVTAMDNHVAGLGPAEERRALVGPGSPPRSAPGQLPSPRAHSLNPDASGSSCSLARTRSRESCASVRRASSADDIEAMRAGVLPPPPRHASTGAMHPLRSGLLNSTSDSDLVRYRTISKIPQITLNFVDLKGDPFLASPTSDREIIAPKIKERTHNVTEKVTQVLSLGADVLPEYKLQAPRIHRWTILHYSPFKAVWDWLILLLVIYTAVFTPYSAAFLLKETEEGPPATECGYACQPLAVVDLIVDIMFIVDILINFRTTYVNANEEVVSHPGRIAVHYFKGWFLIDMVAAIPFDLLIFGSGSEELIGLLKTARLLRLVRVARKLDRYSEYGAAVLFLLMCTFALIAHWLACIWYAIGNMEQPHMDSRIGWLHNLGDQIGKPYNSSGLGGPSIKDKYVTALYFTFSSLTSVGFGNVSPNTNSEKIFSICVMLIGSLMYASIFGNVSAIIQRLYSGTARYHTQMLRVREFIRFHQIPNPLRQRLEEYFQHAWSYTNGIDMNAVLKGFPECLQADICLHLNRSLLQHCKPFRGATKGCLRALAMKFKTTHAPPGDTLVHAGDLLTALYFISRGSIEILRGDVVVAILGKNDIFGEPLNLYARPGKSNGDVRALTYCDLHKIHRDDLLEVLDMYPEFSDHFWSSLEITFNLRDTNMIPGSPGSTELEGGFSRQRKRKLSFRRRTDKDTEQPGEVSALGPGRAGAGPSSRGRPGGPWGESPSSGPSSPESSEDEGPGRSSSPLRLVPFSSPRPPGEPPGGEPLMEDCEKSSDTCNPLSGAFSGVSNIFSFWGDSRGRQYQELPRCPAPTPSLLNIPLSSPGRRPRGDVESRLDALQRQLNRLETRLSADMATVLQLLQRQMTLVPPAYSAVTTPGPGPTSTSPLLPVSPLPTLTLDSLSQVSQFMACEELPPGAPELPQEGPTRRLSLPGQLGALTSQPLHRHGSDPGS
Sequence of Thyrotropin-releasing hormone receptor (Homo sapiens) (P34981 whole entry, looked up): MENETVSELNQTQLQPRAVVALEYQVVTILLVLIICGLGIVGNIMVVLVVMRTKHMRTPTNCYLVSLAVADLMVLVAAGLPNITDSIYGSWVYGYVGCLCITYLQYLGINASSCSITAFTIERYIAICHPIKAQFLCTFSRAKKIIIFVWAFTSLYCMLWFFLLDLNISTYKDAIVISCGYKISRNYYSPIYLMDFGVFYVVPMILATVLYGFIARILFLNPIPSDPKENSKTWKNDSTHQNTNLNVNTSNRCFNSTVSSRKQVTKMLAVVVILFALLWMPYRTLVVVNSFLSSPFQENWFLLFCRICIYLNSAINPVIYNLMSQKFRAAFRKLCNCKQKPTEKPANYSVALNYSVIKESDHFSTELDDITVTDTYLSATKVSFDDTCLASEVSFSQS
Sequence of Cytochrome P450 2C9 (Homo sapiens) (P11712 whole entry, looked up): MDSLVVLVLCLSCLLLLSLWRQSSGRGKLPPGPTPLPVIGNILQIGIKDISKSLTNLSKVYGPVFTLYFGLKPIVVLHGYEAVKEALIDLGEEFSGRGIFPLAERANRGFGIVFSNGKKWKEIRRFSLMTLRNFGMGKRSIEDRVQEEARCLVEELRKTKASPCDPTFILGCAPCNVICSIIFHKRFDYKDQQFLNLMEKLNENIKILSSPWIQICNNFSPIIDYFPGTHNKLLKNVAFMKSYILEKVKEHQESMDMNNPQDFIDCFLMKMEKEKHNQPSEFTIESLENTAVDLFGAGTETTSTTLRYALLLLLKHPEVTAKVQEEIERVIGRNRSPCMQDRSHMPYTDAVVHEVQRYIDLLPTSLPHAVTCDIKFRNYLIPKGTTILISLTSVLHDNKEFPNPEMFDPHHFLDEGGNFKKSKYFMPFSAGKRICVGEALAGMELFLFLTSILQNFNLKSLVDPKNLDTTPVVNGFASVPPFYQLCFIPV
Sequence of Cytochrome P450 2C19 (Homo sapiens) (P33261 whole entry, looked up): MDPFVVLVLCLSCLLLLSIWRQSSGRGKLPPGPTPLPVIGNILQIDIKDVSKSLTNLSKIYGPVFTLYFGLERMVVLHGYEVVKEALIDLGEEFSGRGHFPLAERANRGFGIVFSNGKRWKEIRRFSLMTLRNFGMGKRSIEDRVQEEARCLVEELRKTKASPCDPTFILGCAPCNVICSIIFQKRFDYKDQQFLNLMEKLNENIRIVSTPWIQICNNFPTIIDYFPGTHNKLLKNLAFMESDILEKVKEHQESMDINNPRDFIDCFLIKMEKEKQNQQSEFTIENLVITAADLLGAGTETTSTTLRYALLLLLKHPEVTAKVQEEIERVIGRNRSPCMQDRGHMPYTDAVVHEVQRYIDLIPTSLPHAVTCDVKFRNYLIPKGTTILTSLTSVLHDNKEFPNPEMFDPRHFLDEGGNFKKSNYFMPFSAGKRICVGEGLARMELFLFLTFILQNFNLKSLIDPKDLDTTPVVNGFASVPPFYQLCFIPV
Sequence of Cytochrome P450 3A4 (Homo sapiens) (P08684 whole entry, looked up): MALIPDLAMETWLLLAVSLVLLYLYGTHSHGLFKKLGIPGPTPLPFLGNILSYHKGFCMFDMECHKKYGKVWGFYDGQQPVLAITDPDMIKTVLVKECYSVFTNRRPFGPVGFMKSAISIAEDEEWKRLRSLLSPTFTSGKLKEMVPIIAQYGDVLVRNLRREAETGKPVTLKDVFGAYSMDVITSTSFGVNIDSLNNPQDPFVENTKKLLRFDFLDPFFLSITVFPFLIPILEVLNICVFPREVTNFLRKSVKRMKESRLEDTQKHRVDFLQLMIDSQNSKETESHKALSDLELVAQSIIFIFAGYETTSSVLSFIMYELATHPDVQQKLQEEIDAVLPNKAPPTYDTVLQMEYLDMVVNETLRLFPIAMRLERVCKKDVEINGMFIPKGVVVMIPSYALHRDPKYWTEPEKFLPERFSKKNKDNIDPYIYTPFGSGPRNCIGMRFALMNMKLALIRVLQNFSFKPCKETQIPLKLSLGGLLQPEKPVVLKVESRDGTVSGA
Sequence of Cytochrome P450 1A2 (Homo sapiens) (P05177 whole entry, looked up): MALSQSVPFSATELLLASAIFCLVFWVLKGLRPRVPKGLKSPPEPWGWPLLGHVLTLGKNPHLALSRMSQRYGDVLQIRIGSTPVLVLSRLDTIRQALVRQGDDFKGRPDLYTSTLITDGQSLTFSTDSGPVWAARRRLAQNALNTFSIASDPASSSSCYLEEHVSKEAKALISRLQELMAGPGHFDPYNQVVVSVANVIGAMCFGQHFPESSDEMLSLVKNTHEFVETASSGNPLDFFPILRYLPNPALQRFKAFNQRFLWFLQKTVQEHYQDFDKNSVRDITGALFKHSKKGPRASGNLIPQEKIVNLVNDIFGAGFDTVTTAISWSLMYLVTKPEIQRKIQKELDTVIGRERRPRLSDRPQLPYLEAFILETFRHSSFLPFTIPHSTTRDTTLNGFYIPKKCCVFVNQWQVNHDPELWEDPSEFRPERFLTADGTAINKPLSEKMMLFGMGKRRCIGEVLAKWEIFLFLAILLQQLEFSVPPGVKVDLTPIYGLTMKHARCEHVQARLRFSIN
Sequence of Nuclear receptor subfamily 1 group I member 2 (Homo sapiens) (O75469 whole entry, looked up): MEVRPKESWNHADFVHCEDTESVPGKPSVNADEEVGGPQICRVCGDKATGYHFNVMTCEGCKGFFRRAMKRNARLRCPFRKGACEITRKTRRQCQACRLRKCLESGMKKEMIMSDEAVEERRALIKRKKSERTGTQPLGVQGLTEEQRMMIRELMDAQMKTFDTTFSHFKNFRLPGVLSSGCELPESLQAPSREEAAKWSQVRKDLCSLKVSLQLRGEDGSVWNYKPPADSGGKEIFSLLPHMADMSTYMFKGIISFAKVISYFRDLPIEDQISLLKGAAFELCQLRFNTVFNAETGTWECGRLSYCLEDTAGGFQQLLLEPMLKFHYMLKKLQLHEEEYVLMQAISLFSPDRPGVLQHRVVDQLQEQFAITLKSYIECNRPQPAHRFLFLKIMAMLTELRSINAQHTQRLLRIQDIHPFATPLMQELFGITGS

With `C=CC=O`, the result in assay [1] and in assay [4] was inactive. Also, the Potency result in [2], in assay [3], in assay [5], in [6], in [7] and in assay [8] was “inactive” in each case. For the same compound, the Potency result in [9], in [10], in assay [11], in assay [12], in assay [13] and in [14] was “inactive” each time.
`CCC(C)(C#N)N=NC(C)(C#N)CC` (stereo unspecified): the compound was called inactive in assay [1] and in [4]. For the same compound, the Potency entry in [2], in [3], in assay [5], in assay [6], in assay [7] and in [15] was “inactive” in each case. In addition, the Potency entry in assay [8], in assay [9], in [16], in assay [11], in [12] and in [13] was “inactive” each time. For the same compound, the Potency entry in assay [14] was “inactive”.
In the case of `CC(C)NCC(O)c1ccc([N+](=O)[O-])cc1` (stereo unspecified), the compound was classed as inactive in [1] and in assay [4]. The Potency result in assay [2], in assay [5], in assay [6], in [7], in assay [15] and in assay [8] was “inactive” each time. The Potency entry in assay [9], in [10], in assay [11], in assay [12] and in [14] was “inactive” throughout. The Potency in [16] is 27.5 µM (active).
In the case of `CCOC(=O)C(Cl)Cc1cc(-n2nc(C)n(C(F)F)c2=O)c(F)cc1Cl` (stereo unspecified), in assay [1], the call was inactive. The Potency result in assay [2], in assay [3], in assay [5], in assay [6] and in assay [9] was “inactive” in each case. Also, the Potency in assay [10] is 5.64 µM (active); in assay [11] it was 7.1 µM (active); in [12], 28.3 µM (active); in assay [13], 24.5 µM (active); in assay [14], 35.6 µM (active).
Consider `[P]#[In]`, for which the result in [1], in [17] and in assay [4] was inactive. Moreover, the Potency result in [3], in assay [5], in assay [6], in assay [15], in assay [8] and in [9] was “inactive” throughout. In addition, the Potency entry in assay [10], in [11], in assay [12], in assay [13] and in assay [14] was “inactive” in each case.
On to `CCc1cc(OC)c(C[C@H](C)N)cc1OC`, for which the call in assay [1], in assay [17] and in [4] was inactive. The Potency result in assay [3], in [5], in [6], in assay [10], in [11] and in assay [13] was “inactive” throughout. Moreover, the Potency in assay [16] was 4.16 µM (active); in assay [12], 20.9 µM (active).
For the compound `C[C@H](N)C(=O)c1ccccc1`, the outcome in assay [1] and in assay [4] was inactive. Moreover, the Potency result in assay [2], in [5], in assay [6], in assay [7], in assay [8] and in assay [9] was “inactive” throughout. Besides, the Potency entry in assay [13] was “inactive”. In addition, the Potency in assay [10] is 47.3 µM (active); in [12], 53.1 µM (active).
On to `O=[N+]([O-])c1cccc(CCl)c1`, for which the outcome in [1] and in assay [4] was inactive. In addition, the Potency result in assay [2], in assay [3], in assay [5] and in [13] was “inactive” throughout.
